Results filed as inconclusive are left out. Calls of active or inactive are those of the source. Rule for the calls: active = hit-call score of the fitted dose curve at least 0.9, where 1 is the maximum; inconclusive = response in the unintended direction; inactive = score below 0.9.
Key:
[1] = system: frog Estrogen Receptor (ESR2), gene 100174814; test: ATG_frER2_XSP1: Attagene TRANS-FACTORIAL Multi-Species (XSP1) HepG2 Assay for frog Estrogen Receptor (ESR2) (AID 2283774)
How it was run: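 HepG2 cells transiently transfected with GAL4-UAS multiplexed reporter units expressing chimeric NR-Gal4 proteins; reporter mRNA measured 24 h after dosing by RT-PCR, FAM labeling, HpaI digestion and capillary electrophoresis. Gain-of-signal relative to DMSO; 3 nM 6-alpha-fluorotestosterone present.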

[2] = system: frog Estrogen Receptor (ESR1), gene 398734; test: ATG_frER1_XSP1: Attagene TRANS-FACTORIAL Multi-Species (XSP1) HepG2 Assay for frog Estrogen Receptor (ESR1) (AID 2283777)
How it was run: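 Read-out: fluorescent reporter mRNA via RT-PCR, HpaI digestion and capillary electrophoresis, after 24 h chemical exposure of transiently transfected human HepG2 cells expressing exogenous NR-Gal4 chimeras. DMSO served as baseline for positive-direction fitting.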

[3] = system: zebrafish Estrogen Receptor (ESR2A), gene 317734; test: ATG_zfER2a_XSP1: Attagene TRANS-FACTORIAL Multi-Species (XSP1) HepG2 Assay for zebrafish Estrogen Receptor (ESR2A) (AID 2283778)
How it was run: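 HepG2 cells transiently transfected with multiplexed GAL4-UAS reporter units and chimeric NR-GAL4 receptors; 24 h compound exposure with 3 nM 6-alpha-fluorotestosterone present. Reporter mRNA quantified by RT-PCR and capillary electrophoresis, gain-of-signal fitted relative to DMSO.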

[4] = target: chicken Estrogen Receptor (ESR1), ESR1 (gene 396099) (UniProt P06212); test: ATG_chERa_XSP1: Attagene TRANS-FACTORIAL Multi-Species (XSP1) HepG2 Assay for chicken Estrogen Receptor (ESR1) (AID 2283779)
Sequence of chicken Estrogen Receptor (ESR1), ESR1 (gene 396099) (P06212 whole entry, looked up, the tested form may be a part): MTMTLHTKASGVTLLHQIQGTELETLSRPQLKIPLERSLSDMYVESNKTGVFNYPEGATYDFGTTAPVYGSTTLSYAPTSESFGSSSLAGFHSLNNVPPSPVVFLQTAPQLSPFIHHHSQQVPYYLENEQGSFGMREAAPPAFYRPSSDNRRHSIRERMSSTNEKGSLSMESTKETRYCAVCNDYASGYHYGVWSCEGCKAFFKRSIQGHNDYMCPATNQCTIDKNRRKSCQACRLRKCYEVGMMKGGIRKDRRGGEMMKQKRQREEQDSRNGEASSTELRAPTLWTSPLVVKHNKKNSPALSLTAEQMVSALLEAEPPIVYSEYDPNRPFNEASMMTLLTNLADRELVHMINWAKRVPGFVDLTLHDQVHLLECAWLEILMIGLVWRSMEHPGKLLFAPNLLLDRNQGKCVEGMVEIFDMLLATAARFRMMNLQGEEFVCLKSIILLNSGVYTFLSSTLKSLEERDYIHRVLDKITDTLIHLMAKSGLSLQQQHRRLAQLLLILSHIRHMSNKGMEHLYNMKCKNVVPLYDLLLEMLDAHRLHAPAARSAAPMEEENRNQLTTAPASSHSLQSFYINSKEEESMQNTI
How it was run: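 HepG2 cells transiently transfected with multiplexed GAL4-UAS reporter units expressing chimeric NR-Gal4 proteins; 3 nM 6-alpha-fluorotestosterone present. Reporter mRNA measured 24 h after dosing by RT-PCR, FAM labelling, HpaI digest and capillary electrophoresis; gain of signal versus DMSO.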

[5] = target: Estrogen receptor (Homo sapiens) (UniProt P03372); test: ATG_hERa_XSP1: Attagene TRANS-FACTORIAL Multi-Species (XSP1) HepG2 Assay for human Estrogen Receptor (ESR1) (AID 2283780)
Sequence of Estrogen receptor (Homo sapiens) (P03372 whole entry, looked up, the tested form may be a part): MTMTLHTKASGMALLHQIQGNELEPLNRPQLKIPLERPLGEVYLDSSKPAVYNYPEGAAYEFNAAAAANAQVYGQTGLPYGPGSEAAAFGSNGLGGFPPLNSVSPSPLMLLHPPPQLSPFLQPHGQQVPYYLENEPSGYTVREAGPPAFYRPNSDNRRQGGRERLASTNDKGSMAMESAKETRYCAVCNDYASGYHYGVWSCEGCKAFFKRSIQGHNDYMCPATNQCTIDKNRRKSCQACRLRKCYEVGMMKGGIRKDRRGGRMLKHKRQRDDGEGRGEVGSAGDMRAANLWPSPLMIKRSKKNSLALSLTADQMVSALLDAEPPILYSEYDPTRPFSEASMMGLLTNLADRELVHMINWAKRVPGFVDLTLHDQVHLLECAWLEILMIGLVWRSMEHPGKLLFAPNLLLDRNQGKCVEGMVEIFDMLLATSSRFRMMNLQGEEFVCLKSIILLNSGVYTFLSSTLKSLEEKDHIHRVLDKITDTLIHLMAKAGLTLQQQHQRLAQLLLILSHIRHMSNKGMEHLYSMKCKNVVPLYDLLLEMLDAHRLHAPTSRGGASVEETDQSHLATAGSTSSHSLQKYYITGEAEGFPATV
How it was run: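 HepG2 cells transiently transfected with GAL4-UAS reporter units and chimeric NR-Gal4 constructs; 24 h after dosing, reporter mRNA quantified by RT-PCR and capillary electrophoresis. Medium contained 3 nM 6-alpha-fluorotestosterone; activity fitted as gain-of-signal versus DMSO.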

[6] = system: turtle Estrogen Receptor (ESR1), gene 101933533; test: ATG_trERa_XSP1: Attagene TRANS-FACTORIAL Multi-Species (XSP1) HepG2 Assay for turtle Estrogen Receptor (ESR1) (AID 2283781)
How it was run: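 HepG2 cells transiently transfected with GAL4-UAS reporter units and chimeric NR-Gal4 constructs, dosed for 24 h with 3 nM 6-alpha-fluorotestosterone present. Reporter mRNA was quantified by RT-PCR, fluorescent labelling and capillary electrophoresis, with gain of signal fitted relative to DMSO.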

[7] = system: turtle Androgen Receptor (AR), gene 101947425; test: ATG_trAR_XSP1: Attagene TRANS-FACTORIAL Multi-Species (XSP1) HepG2 Assay for turtle Androgen Receptor (AR) (AID 2283786)
How it was run: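 HepG2 cells transiently transfected with a turtle AR–GAL4 chimera and GAL4-UAS reporter, co-treated with 3 nM 6-alpha-fluorotestosterone for partial stimulation. Reporter mRNA is quantified at 24 h by RT-PCR and capillary electrophoresis, gain-of-signal versus DMSO.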

[8] = target: Estrogen receptor beta (Homo sapiens) (UniProt Q92731); test: ATG_hERb_XSP1: Attagene TRANS-FACTORIAL Multi-Species (XSP1) HepG2 Assay for human Estrogen Receptor (ESR2) (AID 2283788)
Sequence of Estrogen receptor beta (Homo sapiens) (Q92731 whole entry, looked up, the tested form may be a part): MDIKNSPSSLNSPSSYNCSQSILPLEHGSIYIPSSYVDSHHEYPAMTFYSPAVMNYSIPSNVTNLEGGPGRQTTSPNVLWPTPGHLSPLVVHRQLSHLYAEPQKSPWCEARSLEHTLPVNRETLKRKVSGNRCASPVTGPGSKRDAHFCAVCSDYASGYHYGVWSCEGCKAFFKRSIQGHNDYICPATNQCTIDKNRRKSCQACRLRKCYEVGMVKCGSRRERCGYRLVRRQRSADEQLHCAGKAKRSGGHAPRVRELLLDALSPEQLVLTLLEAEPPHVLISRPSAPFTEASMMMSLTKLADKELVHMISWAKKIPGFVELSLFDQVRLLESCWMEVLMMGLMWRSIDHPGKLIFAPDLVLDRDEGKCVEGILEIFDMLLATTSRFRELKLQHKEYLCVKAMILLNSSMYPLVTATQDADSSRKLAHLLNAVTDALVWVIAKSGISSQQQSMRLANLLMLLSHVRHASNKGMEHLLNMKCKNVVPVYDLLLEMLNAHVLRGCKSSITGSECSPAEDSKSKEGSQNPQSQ
How it was run: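 Read-out: reporter mRNA induction by RT-PCR, HpaI digestion and capillary electrophoresis fluorescence, fitted in positive direction relative to DMSO baseline. Human liver HepG2 cells expressing ERβ-Gal4 fusion, dosed 24 h, medium containing 3 nM 6-alpha-fluorotestosterone.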

[9] = target: GAL4 Transcription Factor (Internal Marker), GAL4 (gene 855828) (UniProt P04386); test: ATG_GAL4_XSP1: Attagene TRANS-FACTORIAL Multi-Species (XSP1) HepG2 Assay for GAL4 Transcription Factor (Internal Marker) (AID 2283789)
Sequence of GAL4 Transcription Factor (Internal Marker), GAL4 (gene 855828) (P04386 whole entry, looked up, the tested form may be a part): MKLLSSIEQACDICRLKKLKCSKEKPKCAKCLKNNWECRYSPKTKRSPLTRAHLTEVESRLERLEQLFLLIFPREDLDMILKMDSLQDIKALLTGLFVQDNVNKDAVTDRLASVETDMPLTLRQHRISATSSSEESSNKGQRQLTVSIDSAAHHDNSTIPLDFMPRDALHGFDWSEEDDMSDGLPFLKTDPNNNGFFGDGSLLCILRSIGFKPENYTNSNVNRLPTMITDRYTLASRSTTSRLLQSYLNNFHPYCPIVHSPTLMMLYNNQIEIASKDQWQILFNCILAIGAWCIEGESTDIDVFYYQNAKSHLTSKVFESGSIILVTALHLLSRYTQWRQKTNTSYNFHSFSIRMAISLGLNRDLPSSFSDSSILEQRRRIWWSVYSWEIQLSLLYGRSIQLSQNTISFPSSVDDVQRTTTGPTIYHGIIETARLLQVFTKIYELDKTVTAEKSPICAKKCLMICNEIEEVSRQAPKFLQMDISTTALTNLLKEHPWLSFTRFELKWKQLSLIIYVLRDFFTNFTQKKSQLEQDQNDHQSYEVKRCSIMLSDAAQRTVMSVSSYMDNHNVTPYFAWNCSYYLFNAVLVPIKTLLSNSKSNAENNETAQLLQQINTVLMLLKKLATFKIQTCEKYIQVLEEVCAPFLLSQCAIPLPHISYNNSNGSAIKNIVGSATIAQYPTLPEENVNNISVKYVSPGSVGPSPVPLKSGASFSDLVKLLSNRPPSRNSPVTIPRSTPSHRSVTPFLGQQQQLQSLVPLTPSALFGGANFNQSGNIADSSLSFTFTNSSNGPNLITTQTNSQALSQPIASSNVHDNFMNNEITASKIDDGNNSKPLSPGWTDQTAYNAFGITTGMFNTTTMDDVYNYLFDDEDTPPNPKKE
How it was run: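 HepG2 cells transiently transfected with multiplexed GAL4-UAS reporter units were exposed for 24 h with 3 nM 6-alpha-fluorotestosterone present. Reporter mRNA was quantified by RT-PCR, FAM labelling, HpaI digestion and capillary electrophoresis; background-control readout, gain-of-signal versus DMSO.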

[10] = ATG_M_06_XSP1: Attagene TRANS-FACTORIAL Multi-Species (XSP1) HepG2 Assay for M06 Transcription Factor (Internal Marker) (AID 2283790)
How it was run: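 Transfected HepG2 multi-reporter system treated 24 h in the presence of 3 nM 6-alpha-fluorotestosterone. The M06 internal marker transcript was quantified by RT-PCR with capillary electrophoresis as a background control, and gain of signal was scored versus DMSO.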

[11] = ATG_M_61_XSP1: Attagene TRANS-FACTORIAL Multi-Species (XSP1) HepG2 Assay for M61 Transcription Factor (Internal Marker) (AID 2283797)
How it was run: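 HepG2 cells transiently transfected with multiplexed GAL4-driven reporter units, dosed 24 h with 3 nM 6-alpha-fluorotestosterone present. Reporter mRNA quantified by RT-PCR, 6-FAM labelling, HpaI digestion and capillary electrophoresis; internal-marker background control, gain of signal versus DMSO.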

[12] = target: mouse Peroxisome Proliferator-activated Receptor gamma (PPARg), Pparg (gene 19016) (UniProt P37238); test: ATG_mPPARg_XSP1: Attagene TRANS-FACTORIAL Multi-Species (XSP1) HepG2 Assay for mouse Peroxisome Proliferator-activated Receptor gamma (PPARg) (AID 2283802)
Sequence of mouse Peroxisome Proliferator-activated Receptor gamma (PPARg), Pparg (gene 19016) (P37238 whole entry, looked up, the tested form may be a part): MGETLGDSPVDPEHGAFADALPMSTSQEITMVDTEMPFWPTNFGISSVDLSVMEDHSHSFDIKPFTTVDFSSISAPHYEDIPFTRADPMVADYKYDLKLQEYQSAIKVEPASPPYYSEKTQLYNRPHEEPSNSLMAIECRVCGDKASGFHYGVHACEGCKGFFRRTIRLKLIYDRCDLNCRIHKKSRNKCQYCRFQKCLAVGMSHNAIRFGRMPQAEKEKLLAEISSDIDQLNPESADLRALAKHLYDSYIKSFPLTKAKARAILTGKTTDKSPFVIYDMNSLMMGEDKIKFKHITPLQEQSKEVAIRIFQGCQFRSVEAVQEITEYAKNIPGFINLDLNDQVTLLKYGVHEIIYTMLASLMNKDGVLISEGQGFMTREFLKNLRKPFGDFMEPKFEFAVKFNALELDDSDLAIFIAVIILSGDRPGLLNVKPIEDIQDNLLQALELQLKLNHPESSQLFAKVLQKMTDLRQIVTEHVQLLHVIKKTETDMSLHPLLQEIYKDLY
How it was run: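 HepG2 cells transiently transfected with GAL4-UAS reporter units driven by mouse PPARg–GAL4 chimera; 3 nM 6-alpha-fluorotestosterone present. After 24 h dosing, reporter mRNA quantified by RT-PCR, fluorescent labelling and capillary electrophoresis; gain of signal versus DMSO.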

[13] = target: Nuclear receptor subfamily 1 group I member 2 (Mus musculus) (UniProt O54915); test: ATG_mPXR_XSP1: Attagene TRANS-FACTORIAL Multi-Species (XSP1) HepG2 Assay for mouse Pregnane X Receptor (PXR) (AID 2283803)
Sequence of Nuclear receptor subfamily 1 group I member 2 (Mus musculus) (O54915 whole entry, looked up, the tested form may be a part): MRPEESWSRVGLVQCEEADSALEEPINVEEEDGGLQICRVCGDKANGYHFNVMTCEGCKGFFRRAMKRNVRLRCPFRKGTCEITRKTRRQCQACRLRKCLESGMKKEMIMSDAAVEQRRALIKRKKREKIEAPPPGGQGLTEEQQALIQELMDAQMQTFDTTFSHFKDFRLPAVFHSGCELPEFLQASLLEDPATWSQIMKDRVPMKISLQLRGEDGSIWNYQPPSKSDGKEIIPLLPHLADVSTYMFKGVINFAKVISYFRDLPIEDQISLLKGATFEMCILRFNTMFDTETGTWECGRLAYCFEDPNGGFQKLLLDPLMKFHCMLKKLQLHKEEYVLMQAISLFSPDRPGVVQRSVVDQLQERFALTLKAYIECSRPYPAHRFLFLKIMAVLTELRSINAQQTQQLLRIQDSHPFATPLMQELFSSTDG
How it was run: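 Transiently transfected HepG2 cells expressing a receptor-Gal4 chimera drive a GAL4-UAS reporter; 3 nM 6-alpha-fluorotestosterone included. Reporter mRNA read 24 h post-dose by RT-PCR and capillary electrophoresis; gain of signal relative to DMSO.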

[14] = target: frog Thyroid hormone Receptor alpha (TRa), thra-a (gene 397942) (UniProt P15204); test: ATG_frTRa_XSP1: Attagene TRANS-FACTORIAL Multi-Species (XSP1) HepG2 Assay for frog Thyroid hormone Receptor alpha (TRa) (AID 2283804)
Sequence of frog Thyroid hormone Receptor alpha (TRa), thra-a (gene 397942) (P15204 whole entry, looked up, the tested form may be a part): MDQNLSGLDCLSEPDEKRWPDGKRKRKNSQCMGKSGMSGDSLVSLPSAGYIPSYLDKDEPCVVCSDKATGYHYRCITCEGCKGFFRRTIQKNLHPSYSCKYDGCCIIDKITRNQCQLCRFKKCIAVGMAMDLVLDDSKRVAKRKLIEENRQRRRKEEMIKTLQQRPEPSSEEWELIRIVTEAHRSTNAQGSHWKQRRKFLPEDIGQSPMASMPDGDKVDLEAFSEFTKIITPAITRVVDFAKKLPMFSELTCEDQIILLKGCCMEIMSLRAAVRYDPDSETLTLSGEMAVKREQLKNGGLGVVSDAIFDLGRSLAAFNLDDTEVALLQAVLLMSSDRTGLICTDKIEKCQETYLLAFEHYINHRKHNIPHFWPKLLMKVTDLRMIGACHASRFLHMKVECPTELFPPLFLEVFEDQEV
How it was run: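 HepG2 cells transiently transfected with frog TRa-GAL4 chimeric reporter units, dosed 24 hr with 3 nM 6-alpha-fluorotestosterone present; reporter mRNA quantified by RT-PCR, fluorescent labelling and capillary electrophoresis, gain of signal versus DMSO.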

[15] = ACEA_AR_antagonist_AUC_viability: ACEA Biosciences xCELLigence Real-Time Cell Analysis on Androgen Receptor Antagonism for Viability (AID 2283776);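 note: 22Rv1 human prostate cancer cells growing on impedance electrode plates; area under impedance growth curve at 80 h after dosing as viability; hits lower the growth signal relative to DMSO meaning cytotoxicity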
How it was run: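 Impedance read-out (RT-CES): area under growth curve at 80 h post-dose, loss of signal scored vs DMSO baseline. 22Rv1 cells; 8-pt 1:4 series, top 100 uM final, ≤0.5% DMSO; biological duplicate.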

[16] = ACEA_ER_AUC_viability: ACEA Biosciences xCELLigence Real-Time Cell Analysis on Estrogen Receptor Agonism for Viability (AID 2283782);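 note: continuous compound exposure with impedance area under curve over 80 h; hit means loss of impedance signal meaning reduced cell growth or viability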
How it was run: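 T-47D human breast cells in phenol red-free RPMI1640 with 10% charcoal-stripped FBS were dosed with an 8-point 1:4 dilution series from 100 uM top final concentration, in duplicate. Impedance-based growth was followed for 80 h; AUC analysed versus DMSO.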

[17] = ACEA_AR_agonist_AUC_viability: ACEA Biosciences xCELLigence Real-Time Cell Analysis on Androgen Receptor Agonism for Viability (AID 2283775)
How it was run: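 Read-out is area under the impedance curve at 80 h post-dose in 22Rv1 cells, with DMSO as baseline and signal loss taken as reduced viability. Compounds ran in duplicate from 100 uM final.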

AR (gene 367) [18] = target: AR (gene 367) (UniProt P10275); test: ACEA_AR_agonist_80hr: ACEA Biosciences xCELLigence Real-Time Cell Analysis on Androgen Receptor Agonism for Proliferation (AID 2283783);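 note: hits increase impedance growth signal above DMSO baseline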
Sequence of AR (gene 367) (P10275 whole entry, looked up): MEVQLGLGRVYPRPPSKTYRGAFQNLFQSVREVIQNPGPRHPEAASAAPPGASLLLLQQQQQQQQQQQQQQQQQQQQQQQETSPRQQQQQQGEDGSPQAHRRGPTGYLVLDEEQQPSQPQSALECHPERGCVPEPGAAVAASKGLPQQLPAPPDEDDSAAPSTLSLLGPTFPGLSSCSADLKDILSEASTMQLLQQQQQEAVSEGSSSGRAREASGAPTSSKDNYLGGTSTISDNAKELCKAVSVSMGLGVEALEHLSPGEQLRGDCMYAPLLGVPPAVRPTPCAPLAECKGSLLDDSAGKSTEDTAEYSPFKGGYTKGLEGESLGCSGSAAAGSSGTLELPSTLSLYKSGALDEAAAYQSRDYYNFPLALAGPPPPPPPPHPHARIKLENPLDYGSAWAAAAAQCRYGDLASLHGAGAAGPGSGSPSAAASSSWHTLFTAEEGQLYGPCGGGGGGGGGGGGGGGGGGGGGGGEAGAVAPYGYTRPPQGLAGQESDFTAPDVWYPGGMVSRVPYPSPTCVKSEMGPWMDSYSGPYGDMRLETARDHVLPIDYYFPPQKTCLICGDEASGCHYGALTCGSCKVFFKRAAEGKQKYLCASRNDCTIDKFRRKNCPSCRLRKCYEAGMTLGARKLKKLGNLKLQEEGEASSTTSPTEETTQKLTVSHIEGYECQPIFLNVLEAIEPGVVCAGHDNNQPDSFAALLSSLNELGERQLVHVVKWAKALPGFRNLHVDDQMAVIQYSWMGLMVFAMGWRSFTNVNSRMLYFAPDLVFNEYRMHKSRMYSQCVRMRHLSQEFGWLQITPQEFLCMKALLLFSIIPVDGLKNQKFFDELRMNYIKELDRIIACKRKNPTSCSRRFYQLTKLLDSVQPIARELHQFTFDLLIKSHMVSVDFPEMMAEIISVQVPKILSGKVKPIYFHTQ
How it was run: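 22Rv1 human prostate cancer cells were seeded after preconditioning in assay medium and monitored overnight, then dosed in an eight-point 1:4 dilution series from 100 uM (≤0.5% DMSO). Impedance-based growth was read at 80 h, gain-of-signal versus DMSO.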

AR (gene 367) [19] = target: AR (gene 367) (UniProt P10275); test: ACEA_AR_antagonist_80hr: ACEA Biosciences xCELLigence Real-Time Cell Analysis on Androgen Receptor Antagonism for Proliferation (AID 2283787);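 note: hits lower the impedance growth signal relative to DMSO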
How it was run: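 Impedance readout (RT-CES), 80 h post-dose; loss-of-signal vs DMSO baseline. 22Rv1 cells in assay medium. Compounds: 8-pt 1:4 series, max 100 uM final, up to 0.5% DMSO; n = 2.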

Which results are given for `O=C(c1ccc(O)cc1)c1ccc(O)cc1O`?
AC50 [1]: 729 nM (active); AC50 [2]: 664 nM (active); AC50 [3]: 426 nM (active); AC50 [4]: 1280 nM (active); AC50 [5]: 1270 nM (active); AC50 [6]: 879 nM (active); AC50 [7]: 2690 nM (active); AC50 [8]: 531 nM (active); outcome [9]: inactive; outcome [10]: inactive; outcome [11]: inactive; outcome [12]: inactive; outcome [13]: inactive; outcome [14]: inactive

Which results are given for `CC(=O)[C@H]1[C@H](C#N)C[C@H]2[C@@H]3CC=C4C[C@@H](O)CC[C@]4(C)[C@H]3CC[C@@]21C`?
outcome [15]: inactive; outcome [16]: inactive

With `C=C1C2CCC(C2)C1(C)C` (stereo unspecified) as the molecule, how does the outcome [17] read?
The outcome was “inactive”.

And the outcome [16]?
Its outcome is “inactive”.

With `CC(C)=CCCC(C)C=O` (stereo unspecified) as the molecule, how does the AC50 [16] read?
Its AC50 is 11900 nM (active).

Which outcome [15] does the source give for `O=C(C=Cc1ccccc1)OCc1ccccc1` here?
Its outcome is “inactive”.

What about the outcome [16] of the same molecule?
Its outcome is “inactive”.

With `CC(=O)c1ccc2c(c1)CCCC2` as the molecule, how does the AC50 [16] read?
The AC50 was 31700 nM (active).

Which outcome [15] does the source give for `CC(C)c1ccc2cc(C(C)C)ccc2c1` here?
Its outcome is “inactive”.

And the outcome (AR (gene 367) [18])?
The outcome was “inactive”.

And the outcome (AR (gene 367) [19])?
Its outcome is “inactive”.

What does the source list for `O=S(=O)(O)c1ccccc1C=Cc1ccc(-c2ccc(C=Cc3ccccc3S(=O)(=O)O)cc2)cc1`?
outcome [15]: inactive; outcome [16]: inactive

For `CCCCCCCCCCOS(=O)(=O)O`, which outcome [15] is on record?
Its outcome is “inactive”.

And the outcome [16]?
The outcome was “inactive”.

For `OCCCS`, which AC50 [16] is on record?
The AC50 was 44400 nM (active).

For `O=CN1CCCCC1`, which outcome [16] is on record?
The outcome was “inactive”.

With `C=CC(C)(CCC=C(C)C)OC(=O)C(C)C` (stereo unspecified) as the molecule, how does the outcome [16] read?
The outcome was “inactive”.

With `CC(C)c1ccc2c(C(C)C)cc(C(C)C)c(S(=O)(=O)O)c2c1` as the molecule, how does the outcome [17] read?
The outcome was “inactive”.

And the outcome [16]?
The outcome was “inactive”.

And the outcome (AR (gene 367) [18])?
Its outcome is “inactive”.

With `O=S(=O)(O)CC(O)CCl` (stereo unspecified) as the molecule, how does the outcome [16] read?
The outcome was “inactive”.

Which outcome [16] does the source give for `CO[Si](OC)(OC)c1ccccc1` here?
Its outcome is “inactive”.

Which AC50 [15] does the source give for `COC(=O)c1c(C)cc(O)c(C)c1O` here?
Its AC50 is 4230 nM (active).

What about the outcome [16] of the same molecule?
Its outcome is “inactive”.

Which outcome [17] does the source give for `CCCCCCCC/C=C\CCCCCCCC(=O)OCCO` here?
The outcome was “inactive”.

And the AC50 [16]?
The AC50 was 4960 nM (active).

Reference: PubChem BioAssay (EPA / NIEHS)
